Data taken from PubChem BioAssay (NCATS).
Results filed as inconclusive are left out. Entries that show only a call come without a potency. Calls of active or inactive are those of the source. Unless noted, the call rests on the fitted dose curve; in most records, active means well fitted curve in the direction sought with a large enough effect; inconclusive means small, poorly fitted or top-dose-only effect, or another doubt; inactive means no such curve, though single readings can be large; an effect the other way counts as inactive or inconclusive.

Columns and labels:
[1] = Cell Viability - Hek293 (AID 427;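 active means compounds whose dose-response curve shows a full or clear partial loss of cell viability, called from curve shape rather than a numeric limit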;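 further: potency means the concentration at half of the fitted maximal effect; cells exposed to compound for 40 hours at 37 °C before reading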); conditions: qHTS
Outline: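 qHTS, human embryonic kidney (adenovirus-transformed) cells; 40 hr cpd, 37 °C; CellTiter-Glo ATP luminescence. Norm: DMSO = 0, 100 uM tamoxifen = 100% inhibition. Hill-fit AC50.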

[2] = Cell Viability - SK-N-SH (AID 435; calls by dose curve; further: potency means the concentration at half of the fitted maximal effect); conditions: SK-N-SH neuroblastoma cell viability qHTS
Outline: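 qHTS cytotoxicity: CellTiter-Glo ATP luminescence after 40 h compound exposure of human neuroblastoma SK-N-SH cells at 37 °C. AC50 derived by Hill-equation fitting, with DMSO as basal and 100 uM tamoxifen as full inhibition.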

[3] = Cell Viability - N2a (AID 540); conditions: N2a mouse neuroblastoma cell viability; activity change, negative = cytotoxicity: at 92.2 µM (top of the series); further: nearly all actives have a fitted effect of over 45% in size
Outline: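 Mouse neuroblastoma N2a cells, 1500/well, exposed to compounds 40 h at 37 °C in complete medium. Viability measured as cellular ATP by CellTiter-Glo luminescence; AC50 from Hill fits of concentration-response.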

[4] = Cell Viability - SH-SY5Y (AID 544); conditions: SH-SY5Y neuroblastoma cell viability; viability change, negative = cytotoxic: at 92.2 µM (top of the series); further: nearly all actives have a fitted effect of over 55% in size; further: potency means the concentration at half of the fitted maximal effect
Outline: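 SH-SY5Y human neuroblastoma cells (1500/well) incubated 5 h, then compound-treated 40 h at 37 °C in complete medium. Viability read as intracellular ATP by CellTiter-Glo luminescence after 20 min; AC50 from Hill-equation fits of qHTS concentration-response.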

[5] = Cell Viability - Renal Proximal Tubule (AID 545); conditions: renal proximal tubule cells viability, primary cells of rat origin; activity change, negative = cytotoxicity: at 91.7 µM (top of the series); further: nearly all actives have a fitted effect of over 40% in size
Outline: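 Viability taken as intracellular ATP (CellTiter-Glo luminescence) after 40 hr, 37 °C compound treatment of primary proximal tubule cells from rat kidney, 1000 cells/well; Hill-equation fits of qHTS concentration-response data gave AC50.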

[6] = MultiTox-Fluor Cytotoxicity Assay - LYMP1-002 - Dead Cells (AID 960); conditions: LYMP1-002 lymphoblastoid cells, dead-cell protease fluorescence; series mostly up to 46.1 µM;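 further: cells exposed to compound for 16 h at 37 °C; nearly all actives have a fitted effect of over 60% in size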
Outline: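 Human lymphoblastoid LYMP1-002 cells, 2500/well, treated 16 h at 37 C; dead-cell protease cleavage of bis-AAF-R110 read by fluorescence (485/520); normalized to DMSO and 15 uM tetraoctylammonium bromide; AC50 from Hill fit.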

[7] = Cell Viability - LYMP2-005 (AID 967); conditions: LYMP2-005 lymphoblastoid cell viability; series mostly up to 92.2 µM; further: potency means the concentration at half of the fitted maximal effect
Outline: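 LYMP2-005 human lymphoblastoid cells (2500/well) were treated with compounds for 24 h at 37 C. Intracellular ATP was then measured by CellTiter-Glo luminescence after 30 min at room temperature. AC50 values came from Hill-equation fits of qHTS concentration-response data.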

[8] = Cell Viability - LYMP2-009 (AID 968); conditions: LYMP2-009 lymphoblastoid cell viability; series mostly up to 92.2 µM; further: nearly all actives have a fitted effect of over 55% in size; further: potency means the concentration at half of the fitted maximal effect
[9] = Cell Viability - LYMP2-015 (AID 971); conditions: LYMP2-015 lymphoblastoid cell viability; series mostly up to 92.2 µM; further: nearly all actives have a fitted effect of over 55% in size; further: potency means the concentration at half of the fitted maximal effect
Outline: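 LYMP2-015 human lymphoblastoid cells (2500/well) in complete medium, compound-treated 24 h at 37 C; viability read as cellular ATP by CellTiter-Glo luminescence after 30 min at room temperature. AC50 from Hill-equation fits of qHTS concentration-response data.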

[10] = Cell Viability - LYMP2-017 (AID 972); conditions: LYMP2-017 lymphoblastoid cell viability; series mostly up to 92.2 µM; further: nearly all actives have a fitted effect of over 55% in size; further: potency means the concentration at half of the fitted maximal effect
Outline: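 LYMP2-017 human lymphoblastoid cells (2500/well) settled 5 hr at 37 C, then exposed to compound 24 hr at 37 C in complete medium. Viability taken as intracellular ATP by CellTiter-Glo luminescence after 30 min at RT; AC50 from Hill fits.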

[11] = Cell Viability - LYMP2-019 (AID 973); conditions: LYMP2-019 lymphoblastoid cell line viability; series mostly up to 92.2 µM; further: nearly all actives have a fitted effect of over 55% in size; further: potency means the concentration at half of the fitted maximal effect
Outline: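 Human lymphoblastoid LYMP2-019 cells (2500/well) preincubated 5 h at 37 C, then treated 24 h at 37 C in complete medium. Viability by CellTiter-Glo ATP luminescence after 30 min at room temperature; AC50 from Hill fits.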

[12] = Cell Viability - LYMP2-010 (AID 981); conditions: LYMP2-010 lymphoblastoid cell viability, qHTS; series mostly up to 92.2 µM; further: nearly all actives have a fitted effect of over 55% in size; further: potency means the concentration at half of the fitted maximal effect
Outline: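 Human lymphoblastoid LYMP2-010 cells (2500/well) treated 24 h at 37 C in complete medium; viability read as intracellular ATP by CellTiter-Glo luminescence. AC50 from Hill fits of concentration-response data; tetraoctylammonium bromide positive control.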

[13] = qHTS assay for small molecule agonists of retinoid X receptor alpha signaling (AID 588544; calls by dose curve); conditions: HEK293T RXRa-UAS-bla, beta-lactamase reporter, 18 h; 530 nm emission
[14] = molecular target: Retinoic acid receptor RXR-alpha (Homo sapiens) (UniProt P19793); test: as above; conditions: HEK293T RXRa-UAS-bla, beta-lactamase reporter, 18 h; series mostly up to 76.7 µM
[15] = qHTS assay for small molecule disruptors of the mitochondrial membrane potential - 5 hr assay (AID 651755; calls by dose curve; further: nearly all actives have a fitted effect of over 40% in size); conditions: JC-1-type ratio dye; series mostly up to 92.2 µM
Outline: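 HepG2, 2,000 cells/well, overnight attach; cpd or DMSO 5 hr, 37C/5% CO2; Mito-MPS 30 min 37C; fluor 490/535 + 540/590 nm.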

[16] = qHTS assay for small molecule agonists of the antioxidant response element (ARE) signaling pathway measured by Nrf2-dependant transcriptional activity (AID 720636; active means well fitted curve in the direction sought with a large enough effect in the repeat runs; an effect the other way counts as inactive or inconclusive;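 further: HepG2 cells with an ARE-driven luciferase reporter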); conditions: ARE-luc HepG2, Nrf2 luciferase reporter, 16 h; series mostly up to 92.4 µM
Outline: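 In HepG2 cells engineered with an Nrf2-responsive luciferase gene, ARE induction was quantified as luminescence after 16 hr compound treatment at 37 C.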

[17] = molecular target: Nuclear receptor subfamily 1 group I member 2 (Rattus norvegicus) (UniProt Q9R1A7); test: qHTS assay for small molecule activators of the rat pregnane X receptor (rPXR) signaling pathway (AID 651751; call rule not given here); conditions: rPXR reporter cells, luciferase (One-Glo), 24 h
[18] = Cell Viability - LYMP2-001 (AID 921); conditions: LYMP2-001 lymphoblastoid cell viability; series mostly up to 92.2 µM; further: nearly all actives have a fitted effect of over 70% in size; further: potency means the concentration at half of the fitted maximal effect
Outline: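 Cellular ATP loss read by luciferase luminescence after 24 h compound exposure at 37 C in complete medium. LYMP2-001 lymphoblastoid cells, 2500/well; qHTS concentration-response data fitted with Hill equation for AC50.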

[19] = qHTS assay for small molecule disruptors of the mitochondrial membrane potential - 1 hr assay (AID 651754; calls by dose curve; further: nearly all actives have a fitted effect of over 35% in size); conditions: series mostly up to 92.2 µM
Outline: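 HepG2 cells, attached overnight, were exposed to compound for 1 hr at 37C, then stained 30 min with a potentiometric dye. Ratio of red aggregate (590nm) to green monomer (535nm) fluorescence reports membrane potential; collapse shifts signal toward green.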

[20] = molecular target: Thyroid hormone receptor beta (Homo sapiens) (UniProt P10828); test: qHTS assay for small molecule agonists of thyroid hormone receptor beta signaling (AID 588545; calls by dose curve); conditions: TR-UAS-bla GripTite HEK 293, beta-lactamase ratio, agonist mode, 18 h; series mostly up to 76.7 µM
Outline: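 Beta-lactamase reporter activity under TR response element control is measured in HEK 293 cells after 18 hrs compound exposure. Signal is ratiometric CCF4 fluorescence, 460/530 nm.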

Retinoic acid receptor RXR-alpha (Homo sapiens), sequence (P19793 whole entry, looked up): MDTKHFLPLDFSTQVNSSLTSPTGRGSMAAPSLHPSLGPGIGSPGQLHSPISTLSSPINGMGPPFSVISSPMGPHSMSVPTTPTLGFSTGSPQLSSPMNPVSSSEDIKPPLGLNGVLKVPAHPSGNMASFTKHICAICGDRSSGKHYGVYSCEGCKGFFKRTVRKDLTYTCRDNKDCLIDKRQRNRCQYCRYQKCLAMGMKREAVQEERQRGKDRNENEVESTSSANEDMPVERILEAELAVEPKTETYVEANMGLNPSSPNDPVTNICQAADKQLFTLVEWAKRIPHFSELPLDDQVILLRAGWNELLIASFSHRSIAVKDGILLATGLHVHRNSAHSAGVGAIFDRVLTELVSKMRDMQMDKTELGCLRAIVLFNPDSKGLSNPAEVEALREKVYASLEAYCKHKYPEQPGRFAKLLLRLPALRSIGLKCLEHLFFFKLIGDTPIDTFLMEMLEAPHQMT
Nuclear receptor subfamily 1 group I member 2 (Rattus norvegicus), sequence (Q9R1A7 whole entry, looked up): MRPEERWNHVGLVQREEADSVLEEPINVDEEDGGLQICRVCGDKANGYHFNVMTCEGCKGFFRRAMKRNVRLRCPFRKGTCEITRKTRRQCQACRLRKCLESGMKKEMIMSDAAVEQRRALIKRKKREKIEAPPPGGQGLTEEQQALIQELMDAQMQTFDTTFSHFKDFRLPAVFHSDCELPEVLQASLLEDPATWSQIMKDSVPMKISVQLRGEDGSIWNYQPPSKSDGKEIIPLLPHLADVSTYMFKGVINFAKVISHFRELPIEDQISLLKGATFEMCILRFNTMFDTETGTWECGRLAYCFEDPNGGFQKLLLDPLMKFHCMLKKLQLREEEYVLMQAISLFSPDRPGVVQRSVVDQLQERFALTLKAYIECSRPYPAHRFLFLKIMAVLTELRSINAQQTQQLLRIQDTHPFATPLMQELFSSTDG
Thyroid hormone receptor beta (Homo sapiens), sequence (P10828 whole entry, looked up): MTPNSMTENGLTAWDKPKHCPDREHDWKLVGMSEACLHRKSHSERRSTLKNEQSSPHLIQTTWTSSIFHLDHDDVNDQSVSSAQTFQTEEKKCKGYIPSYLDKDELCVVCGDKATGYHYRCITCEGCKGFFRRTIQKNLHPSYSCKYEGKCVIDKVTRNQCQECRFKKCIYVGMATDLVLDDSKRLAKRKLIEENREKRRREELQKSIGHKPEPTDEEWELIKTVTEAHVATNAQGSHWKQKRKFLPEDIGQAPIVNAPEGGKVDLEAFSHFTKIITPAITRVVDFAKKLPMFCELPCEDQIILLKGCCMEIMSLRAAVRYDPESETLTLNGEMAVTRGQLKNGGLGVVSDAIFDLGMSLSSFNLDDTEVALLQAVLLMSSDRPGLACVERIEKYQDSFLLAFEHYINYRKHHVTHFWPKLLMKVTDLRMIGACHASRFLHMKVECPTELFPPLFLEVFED

Structure (SMILES)	Potency [1]	Potency [2]	activity change, negative = cytotoxicity [3]	Potency [4]	Potency [5]	Potency [6]	Potency [7]	Potency [8]	Potency [9]	Potency [10]	Potency [11]	Potency [12]	max response [13]	Potency [14]	Potency [15]	Potency [16]	max response [17]	Potency [18]	Potency [19]	Potency [20]
O=[N+]([O-])c1ccccc1Nc1ccccc1	> 92 µM (inactive)	> 92 µM (inactive)	-9.33% (inactive)	inactive	inactive	inactive	inactive	inactive	inactive	inactive	inactive	inactive	-18.5%	inactive	inactive	inactive	-3.61% (inactive)			
CC(=O)c1ccc(Cl)c(Cl)c1Cl	> 92 µM (inactive)	> 92 µM (inactive)	-12.1% (inactive)	inactive	inactive	inactive	inactive	inactive	inactive	inactive	inactive	inactive	-2.84%	inactive	inactive	inactive	-2.86% (inactive)	inactive	inactive	
CC(C)S	> 92 µM (inactive)	> 92 µM (inactive)	-5.34% (inactive)	inactive	inactive	inactive	inactive	inactive	inactive	inactive	inactive	inactive	-9.69%	inactive	inactive	inactive	-6.45% (inactive)	inactive	inactive	inactive
C/C=C/C=C/C=O				31.6 µM (active)		inactive	39.8 µM (active)	39.8 µM (active)	39.8 µM (active)	31.6 µM (active)	39.8 µM (active)	31.6 µM (active)	-9.87%	inactive	inactive	inactive	-0.0021% (inactive)	39.8 µM (active)	inactive	inactive
CCC(Cl)CC(Cl)C(Cl)C(Cl)C(Cl)C(C)Cl (stereo not given)	> 92 µM (inactive)	> 92 µM (inactive)	-24.5% (inactive)	inactive	inactive		inactive	inactive	inactive	inactive	inactive	inactive	-26.2%	inactive	inactive	inactive		inactive	inactive	inactive
c1ccc(CSCc2ccccc2)cc1	> 92 µM (inactive)	> 92 µM (inactive)	-17.4% (inactive)	inactive	inactive	inactive	inactive	inactive	inactive	inactive	inactive	inactive	-16.6%	inactive	inactive	inactive	-1.32% (inactive)	inactive	inactive	inactive
